Laboratory results: PubChem BioAssay (NCATS)
Where “and” joins values, the source holds several entries; their conditions need not be identical. Identical values can stand only once. Results filed as inconclusive are left out. Calls of active or inactive are those of the source. Calls come from the whole dose curve; as a rule, active = well fitted curve in the direction sought with a large enough effect; inconclusive = small, poorly fitted or top-dose-only effect, or another doubt; inactive = no such curve, though single readings can be large; an effect the other way counts as inactive or inconclusive.

Assays:
CRL-7250 = normal cell line; assay: Cytotoxic Profiling of Annotated Libraries Using Quantitative High-Throughput Screening (AID 1296008); conditions: Five cell lines viability, CellTiter-Glo ATP luminescence, 48-72 h; max response: hits give low values; note: nearly all actives have a fitted effect of over 60% in size
How it was run: (§1)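 Cytotoxicity was measured as CellTiter-Glo ATP luminescence, read after 10 min at room temperature. Compound treatment of the cells lasted 48 or 72 hr at 37 degrees Celsius in a qHTS format.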

HEK293 = assay: as above; conditions: Five cell lines viability, CellTiter-Glo ATP luminescence, 48-72 h; max response: hits give low values
How it was run: as §1

HaCat [1] = assay: as above; conditions: Five cell lines viability, CellTiter-Glo ATP luminescence, 48-72 h; max response: hits give low values
How it was run: as §1

KB-3-1 = assay: as above; conditions: Five cell lines viability, CellTiter-Glo ATP luminescence, 48-72 h; max response: hits give low values
How it was run: as §1

NIH3T3 [2] = assay: as above; conditions: Five cell lines viability, CellTiter-Glo ATP luminescence, 48-72 h; max response: hits give low values
How it was run: as §1

HACAT [3] = assay: qHTS assay to identify novel small-molecules to repurpose for Merkel cell carcinoma treatment (AID 1296009); conditions: MCC and control cell lines, CellTiter-Glo viability, 72 h; at 44.8 µM (top of the series) unless noted; note: nearly all actives have a fitted effect of over 60% in size; note: potency is the fitted concentration of half-maximal effect
How it was run: (§2)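 Cell viability, measured as CellTiter-Glo luminescence, was normalized between DMSO and no-cell wells. The cells had been exposed to 8- or 11-point compound dilutions for 72 hr at 37 degree celsius.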

HEK293T [4] = assay: as above; conditions: MCC and control cell lines, CellTiter-Glo viability, 72 h; at 44.8 µM (top of the series) unless noted
How it was run: as §2

MCC-13 = assay: as above; conditions: MCC and control cell lines, CellTiter-Glo viability, 72 h; series mostly up to 46 µM
How it was run: as §2

MCC-26 = assay: as above; conditions: MCC and control cell lines, CellTiter-Glo viability, 72 h; series mostly up to 46 µM
How it was run: as §2

MKL-1 = assay: as above; conditions: MCC and control cell lines, CellTiter-Glo viability, 72 h; series mostly up to 46 µM
How it was run: as §2

MKL-2 = assay: as above; conditions: MCC and control cell lines, CellTiter-Glo viability, 72 h; series mostly up to 46 µM
How it was run: as §2

NIH3T3 [5] = assay: as above; conditions: MCC and control cell lines, CellTiter-Glo viability, 72 h; series mostly up to 44.8 µM
How it was run: as §2

UISO = assay: as above; conditions: MCC and control cell lines, CellTiter-Glo viability, 72 h; series mostly up to 46 µM
How it was run: as §2

WaGa = assay: as above; conditions: MCC and control cell lines, CellTiter-Glo viability, 72 h; series mostly up to 46 µM
How it was run: as §2

C33A = assay: Primary qHTS to identify gynecologic anti-cancer compounds using libraries of approved drugs and bioactive compounds (AID 1345084); conditions: Gynecologic cancer cell panel viability, ATPlite luminescence, 48 h; series mostly up to 57.5 µM; note: nearly all actives have a fitted effect of over 55% in size
How it was run: (§3)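 48 h compound exposure at 37 C, 5% CO2; five-point qHTS. ATPlite luminescence readout of cell ATP.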

CAOV3 = assay: as above; conditions: Gynecologic cancer cell panel viability, ATPlite luminescence, 48 h; series mostly up to 57.5 µM
How it was run: as §3

CASKI = assay: as above; conditions: Gynecologic cancer cell panel viability, ATPlite luminescence, 48 h; series mostly up to 57.5 µM
How it was run: as §3

Es-2 = assay: as above; conditions: Gynecologic cancer cell panel viability, ATPlite luminescence, 48 h; series mostly up to 57.5 µM
How it was run: as §3

HeLa = assay: as above; conditions: Gynecologic cancer cell panel viability, ATPlite luminescence, 48 h; series mostly up to 57.5 µM
How it was run: as §3

Hek293T [6] = assay: as above; conditions: Gynecologic cancer cell panel viability, ATPlite luminescence, 48 h, control line for the selectivity index; series mostly up to 57.5 µM
How it was run: as §3
% is set by controls: 0 for no effect and ±100 for the full control effect.

CS(=O)(=O)c1ccc(C2=C(c3ccccc3)C(=O)OC2)cc1
inactive: max response (CRL-7250) 3.58% and 2.56% | outcome (HEK293) | max response (HaCat [1]) -5.92% | outcome (HaCat [1]) | max response (KB-3-1) 20.7% and -2.3% and -12.9% | max response (NIH3T3 [2]) -4.55% | outcome (NIH3T3 [2]) | outcome (HACAT [3]) | outcome (HEK293T [4]) | Potency (MCC-13) | Potency (MCC-26) | Potency (MKL-1) | Potency (MKL-2) | Potency (NIH3T3 [5]) | Potency (UISO) | Potency (WaGa) | Potency (C33A) | Potency (CAOV3) | Potency (CASKI) | Potency (Es-2) | Potency (HeLa) | Potency (Hek293T [6])

O=C(O)CCNc1cc(N2CCc3ccccc3CC2)nc(-c2ccccn2)n1
active: Potency (UISO) 14.8 µM
inactive: max response (CRL-7250) -1.59% and -1.08% and -1.74% | max response (HEK293) 1.95% and -5.12% | outcome (HEK293) | max response (HaCat [1]) -11.8% | outcome (HaCat [1]) | max response (KB-3-1) -6.65% and -1.07% | outcome (KB-3-1) | max response (NIH3T3 [2]) -1.17% and -17.2% and -11.6% | outcome (HACAT [3]) | outcome (HEK293T [4]) | Potency (MCC-13) | Potency (MCC-26) | Potency (MKL-1) | Potency (C33A) | Potency (CAOV3) | Potency (CASKI) | Potency (Es-2) | Potency (HeLa) | Potency (Hek293T [6])

c1cc(OCCN2CCCCC2)cc(-c2n[nH]c3ccc(-c4ncn[nH]4)cc23)c1
active: Potency (WaGa) 18.7 µM
inactive: max response (CRL-7250) -3.49% | outcome (CRL-7250) | outcome (HaCat [1]) | max response (KB-3-1) -21.9% | max response (NIH3T3 [2]) -3.48% and 4.45% | outcome (HACAT [3]) | Potency (MCC-13) | Potency (MKL-1) | Potency (C33A) | Potency (CAOV3) | Potency (CASKI) | Potency (Es-2) | Potency (HeLa) | Potency (Hek293T [6])

CCCCn1c(=O)n(Cc2ccccc2F)c(=O)c2[nH]c(Cc3ccc(NC(C)=O)cc3)nc21
inactive: max response (CRL-7250) -20% and 4.17% | max response (HEK293) -5.59% and -2.73% | max response (HaCat [1]) -7.85% | outcome (HaCat [1]) | max response (KB-3-1) -6.11% | outcome (KB-3-1) | max response (NIH3T3 [2]) -1.2% and 4.04% | outcome (HACAT [3]) | Potency (MCC-13) | Potency (MCC-26) | Potency (MKL-1) | Potency (MKL-2) | Potency (UISO) | Potency (WaGa) | Potency (C33A) | Potency (CAOV3) | Potency (CASKI) | Potency (Es-2) | Potency (HeLa) | Potency (Hek293T [6])

CN(C)c1nc(Cc2ccc(NC(=O)c3ccc(C(F)(F)F)cc3)cc2)nc(N(C)C)c1CC(=O)O
inactive: outcome (CRL-7250) | max response (HEK293) 3.18% | outcome (HEK293) | outcome (HaCat [1]) | max response (KB-3-1) 4.62% | outcome (KB-3-1) | max response (NIH3T3 [2]) -4.49% and 4.34% | outcome (HACAT [3]) | outcome (HEK293T [4]) | Potency (MCC-13) | Potency (MCC-26) | Potency (MKL-1) | Potency (MKL-2) | Potency (UISO) | Potency (WaGa) | Potency (C33A) | Potency (CAOV3) | Potency (CASKI) | Potency (Es-2) | Potency (HeLa) | Potency (Hek293T [6])

Cc1ccccc1C(C(=O)NC1CCCCC1)N(C(=O)CNc1ccc(C#N)cc1)c1cccc(F)c1 (stereo unspecified)
inactive: max response (CRL-7250) 4.34% | outcome (CRL-7250) | max response (HEK293) -1.85% | outcome (HEK293) | max response (HaCat [1]) -5.11% | outcome (HaCat [1]) | max response (KB-3-1) 5.31% | outcome (KB-3-1) | max response (NIH3T3 [2]) -3.8% and -0.279% | outcome (HACAT [3]) | outcome (HEK293T [4]) | Potency (MCC-13) | Potency (MCC-26) | Potency (MKL-1) | Potency (MKL-2) | Potency (UISO) | Potency (WaGa) | Potency (C33A) | Potency (CAOV3) | Potency (CASKI) | Potency (Es-2) | Potency (HeLa) | Potency (Hek293T [6])

O=C(c1ccc(C(=O)N2CCC(N3CCCC3)CC2)c(Nc2ccccc2)c1)N1CCC(N2CCCC2)CC1
inactive: max response (CRL-7250) -2.66% and 0.948% | max response (HEK293) -1.83% and -8.97% | outcome (HaCat [1]) | max response (KB-3-1) -1.29% and -4.53% | max response (NIH3T3 [2]) -1.45% | outcome (NIH3T3 [2]) | outcome (HACAT [3]) | Potency (MCC-13) | Potency (MCC-26) | Potency (MKL-1) | Potency (MKL-2) | Potency (NIH3T3 [5]) | Potency (UISO) | Potency (WaGa) | Potency (C33A) | Potency (CASKI) | Potency (Es-2) | Potency (HeLa) | Potency (Hek293T [6])

CCN1C[C@H](C)n2c(c(O)c3c(=O)n(Cc4ccc(F)c(Cl)c4)nc(C(=O)NC)c32)C1=O
inactive: max response (CRL-7250) -6.85% | outcome (CRL-7250) | max response (HEK293) 1.12% | outcome (HEK293) | max response (HaCat [1]) -5.77% and -3.93% | max response (KB-3-1) 3.26% and 8.63% | outcome (KB-3-1) | max response (NIH3T3 [2]) 0.921% and -1.89% | outcome (HEK293T [4]) | Potency (MCC-13) | Potency (MCC-26) | Potency (MKL-1) | Potency (MKL-2) | Potency (UISO) | Potency (WaGa) | Potency (C33A) | Potency (CAOV3) | Potency (CASKI) | Potency (Es-2) | Potency (HeLa) | Potency (Hek293T [6])

Cc1cc2c(cc1C1(c3ccc(C(=O)O)cn3)CC1)C(C)(C)CCC2(C)C
inactive: outcome (CRL-7250) | max response (HEK293) -8.08% | max response (HaCat [1]) -17.6% | max response (KB-3-1) 4.32% | outcome (KB-3-1) | outcome (NIH3T3 [2]) | Potency (MCC-13) | Potency (MCC-26) | Potency (MKL-1) | Potency (MKL-2) | Potency (NIH3T3 [5]) | Potency (UISO) | Potency (WaGa) | Potency (C33A) | Potency (CAOV3)
